The test has as its target T1, Monocarboxylate transporter 1 (UniProt P53985).
T1 sequence: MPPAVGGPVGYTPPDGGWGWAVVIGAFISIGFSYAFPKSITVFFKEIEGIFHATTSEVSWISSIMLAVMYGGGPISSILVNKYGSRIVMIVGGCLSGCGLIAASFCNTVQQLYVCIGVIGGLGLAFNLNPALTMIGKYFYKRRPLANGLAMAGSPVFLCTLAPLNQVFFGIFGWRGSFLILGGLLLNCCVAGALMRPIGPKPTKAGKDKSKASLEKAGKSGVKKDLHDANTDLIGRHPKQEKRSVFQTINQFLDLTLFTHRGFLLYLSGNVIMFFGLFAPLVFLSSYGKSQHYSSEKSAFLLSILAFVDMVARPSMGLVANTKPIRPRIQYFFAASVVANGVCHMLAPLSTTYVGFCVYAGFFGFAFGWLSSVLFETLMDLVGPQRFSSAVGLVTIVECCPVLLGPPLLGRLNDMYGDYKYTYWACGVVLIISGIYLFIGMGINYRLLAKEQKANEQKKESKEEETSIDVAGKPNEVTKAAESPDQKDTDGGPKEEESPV
Kind of test: cross-link between two proteins; cross-linking mass spectrometry.

Regarding “Sodium/potassium-transporting ATPase subunit alpha-1, P05023”, the “listed as a hit” value is listed as “yes”.

(Values after publication PMC11024108.)
